As usually defined, the AC50 is the concentration giving half of the maximal activity seen.

The record followed here is PubChem BioAssay (EPA / NIEHS).

Molecules are shown by their SMILES. “And” between values parts separate entries of the source, which are not always exact repeats. Identical values can stand only once. More than one record can exist for a structure, and the calls need not agree. The source made the active and inactive calls. The calls were made as follows: active = hit-call score of the fitted dose curve at least 0.9, where 1 is the maximum; inactive = score below 0.9.

The nature of experiment [1]: CEETOX_H295R_ESTRADIOL: CeeTox H295R High-throughput Steroidogenesis Assay for Estradiol (AID 2283440).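 Also: estradiol secreted into medium quantified by LC-MS/MS after dansyl derivatisation.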 As to conditions: actives raise or lower the signal. In short, it runs like this:
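H295R, 48 h forskolin (10 uM) prestim → 48 h compound, 0.1% DMSO final. Estradiol in medium: MTBE extraction, dansyl chloride derivatization, LC-MS/MS. Fit bidirectional vs DMSO baseline; MTT viability in same wells.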

Experiment [2] can be described thus: CEETOX_H295R_PROG: CeeTox H295R High-throughput Steroidogenesis Assay for Progesterone (PROG) (AID 2283442). Conditions: actives raise or lower the signal. In short, it runs like this:
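Progesterone read-out: HPLC-MS/MS on MTBE extracts of conditioned medium after 48 h chemical exposure of forskolin-primed (10 uM, 48 h) H295R cells. Gain or loss of signal was fitted relative to DMSO baseline.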

Read-out in experiment [3]: Tumor necrosis factor receptor superfamily member 6 (Homo sapiens) (UniProt P25445)
Kind of experiment: LTEA_HepaRG_FAS: Life Technologies and Expression Analysis (LTEA) Assay for Fas cell surface death receptor (FAS) using HepaRG (AID 2283447). Conditions: mRNA level, 48 h; actives raise or lower the signal. In short, it runs like this: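 FAS transcript level was measured by TaqMan qRT-PCR against three housekeeping genes after 48 h chemical exposure. Cells were HepaRG, 0.5% DMSO vehicle, with a top concentration of 100 uM and half-log dilutions over eight points, in duplicate.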

Read-out in experiment [4]: Fatty acid synthase (Homo sapiens) (UniProt P49327)
Kind of experiment: LTEA_HepaRG_FASN: Life Technologies and Expression Analysis (LTEA) Assay for Fatty Acid Synthase (FASN) using HepaRG (AID 2283448).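 As to AC50: differentiated human HepaRG liver cells in serum-free induction medium.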 As to conditions: mRNA level, 48 h; actives raise or lower the signal. An outline of the steps:
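HepaRG, 48 h exposure, 8-pt half-log series top 100 uM, 0.5% DMSO vehicle, duplicates. Readout: FASN transcript by Fluidigm qRT-PCR; housekeeping-normalized; bidirectional curve fit vs DMSO baseline.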

Read-out in experiment [5]: Cyclin D2 (CCND2), CCND2 (gene 894)
The experiment in a line: LTEA_HepaRG_CCND2: Life Technologies and Expression Analysis (LTEA) Assay for Cyclin D2 (CCND2) using HepaRG (AID 2283449). Conditions: mRNA level, 48 h; actives raise or lower the signal. An outline of the steps: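 CCND2 transcript levels, quantified by qRT-PCR and normalised to three housekeeping genes, were fitted bidirectionally against 0.5% DMSO. HepaRG cultures were dosed 48 h in duplicate with an 8-point half-log series up to 100 uM.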

Read-out in experiment [6]: Cyclin Dependent Kinase Inhibitor 1A (CDKN1A), CDKN1A (gene 1026)
Kind of experiment: LTEA_HepaRG_CDKN1A: Life Technologies and Expression Analysis (LTEA) Assay for Cyclin Dependent Kinase Inhibitor 1A (CDKN1A) using HepaRG (AID 2283450). As to conditions: mRNA level, 48 h; actives raise or lower the signal. In short, it runs like this: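 HepaRG, 48 h dosing, 8-pt half-log series from 100 uM top, 0.5% DMSO vehicle, duplicates. Readout: TaqMan qRT-PCR of CDKN1A transcript, housekeeping-normalized (ACTB, GAPDH, POLR2A). Up/down curve fit relative to DMSO.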

Read-out in experiment [7]: Cyclin D1 (CCND1), CCND1 (gene 595)
The experiment in a line: LTEA_HepaRG_CCND1: Life Technologies and Expression Analysis (LTEA) Assay for Cyclin D1 (CCND1) using HepaRG (AID 2283451).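 As to AC50: differentiated human HepaRG liver cells in serum-free induction medium.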 Conditions: mRNA level, 48 h; actives raise or lower the signal. An outline of the steps:
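qRT-PCR (Fluidigm 96.96 array) read-out of transcript level, housekeeping-normalized (ACTB/GAPDH/POLR2A). HepaRG cells, 48 h chemical exposure, 8-point half-log series from 100 uM, 0.5% DMSO vehicle; gain or loss relative to DMSO baseline.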

Read-out in experiment [8]: catalase (CAT), CAT (gene 847)
Kind of experiment: LTEA_HepaRG_CAT: Life Technologies and Expression Analysis (LTEA) Assay for catalase (CAT) using HepaRG (AID 2283452). As to conditions: mRNA level, 48 h; actives raise or lower the signal. In short, it runs like this: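 Expression of CAT was quantified by TaqMan qRT-PCR with ACTB/GAPDH/POLR2A normalization after 48 h chemical exposure of HepaRG. Eight-point half-log series, top 100 uM, in 0.5% DMSO; gain or loss fitted against vehicle.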

Read-out in experiment [9]: flavin-containing dimethylaniline monooxygenases 3 (FMO3), FMO3 (gene 2328)
The experiment in a line: LTEA_HepaRG_FMO3: Life Technologies and Expression Analysis (LTEA) Assay for flavin-containing dimethylaniline monooxygenases 3 (FMO3) using HepaRG (AID 2283453).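 As to AC50: differentiated human HepaRG liver cells in serum-free induction medium.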 As to conditions: mRNA level, 48 h; actives raise or lower the signal. An outline of the steps:
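Eight-point concentration-response in serum-free HepaRG cultures (top 100 uM, 0.5% DMSO, 48 h). Read-out: FMO3 mRNA level normalized to three endogenous control genes, fitted bidirectionally versus vehicle.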

Read-out in experiment [10]: Cytochrome P450 (CYP1A1), CYP1A1 (gene 1543)
The experiment in a line: LTEA_HepaRG_CYP1A1: Life Technologies and Expression Analysis (LTEA) Assay for Cytochrome P450 (CYP1A1) using HepaRG (AID 2283454). As to conditions: mRNA level, 48 h; actives raise or lower the signal. In short, it runs like this:
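qRT-PCR read-out: CYP1A1 transcript normalized to three housekeeping genes, fitted bidirectionally against 0.5% DMSO vehicle baseline. Human HepaRG cells, 48 h chemical exposure, 8-point half-log series topping at 100 uM.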

Read-out in experiment [11]: CFLAR gene, CFLAR (gene 8837)
Kind of experiment: LTEA_HepaRG_CFLAR: Life Technologies and Expression Analysis (LTEA) Assay for CFLAR gene using HepaRG (AID 2283455). As to conditions: mRNA level, 48 h; actives raise or lower the signal. In short, it runs like this:
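Transcript level by qRT-PCR (normalized to ACTB, GAPDH and POLR2A) after 48 h chemical exposure of HepaRG cells, top concentration 100 uM with half-log steps, 0.5% DMSO vehicle, duplicates; fitted bidirectionally against DMSO baseline.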

Read-out in experiment [12]: Forkhead box O1 (FOXO1), FOXO1 (gene 2308)
The experiment in a line: LTEA_HepaRG_FOXO1: Life Technologies and Expression Analysis (LTEA) Assay for Forkhead box O1 (FOXO1) using HepaRG (AID 2283456). Conditions: mRNA level, 48 h; actives raise or lower the signal. In short, it runs like this:
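FOXO1 transcript quantified by qRT-PCR after 48 h chemical exposure (top 100 uM, half-log steps, 0.5% DMSO) of HepaRG cells, housekeeping-normalized (ACTB/GAPDH/POLR2A). Changes fitted in both directions relative to vehicle.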

Read-out in experiment [13]: growth arrest and DNA damage 45 (GADD45A), GADD45A (gene 1647)
The experiment in a line: LTEA_HepaRG_GADD45A: Life Technologies and Expression Analysis (LTEA) Assay for growth arrest and DNA damage 45 (GADD45A) using HepaRG (AID 2283458). Conditions: mRNA level, 48 h; actives raise or lower the signal. In short, it runs like this: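 HepaRG, 48 h exposure, 8 conc. (top 100 uM, half-log steps), 0.5% DMSO vehicle, duplicates. Read-out: qRT-PCR mRNA level, housekeeping-normalized (ACTB/GAPDH/POLR2A). Curves fit bidirectionally vs DMSO baseline.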

Read-out in experiment [14]: Forkhead box O3 (FOXO3), FOXO3 (gene 2309)
The experiment in a line: LTEA_HepaRG_FOXO3: Life Technologies and Expression Analysis (LTEA) Assay for Forkhead box O3 (FOXO3) using HepaRG (AID 2283459). As to conditions: mRNA level, 48 h; actives raise or lower the signal. In short, it runs like this:
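FOXO3 transcript measured by qRT-PCR (normalized to ACTB, GAPDH, POLR2A) after 48 h exposure of HepaRG cells in serum-free induction medium. Duplicates, eight half-log concentrations up to 100 uM, 0.5% DMSO; gain or loss fitted against DMSO.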

Read-out in experiment [15]: growth arrest and DNA damage 45 (GADD45B), GADD45B (gene 4616)
Kind of experiment: LTEA_HepaRG_GADD45B: Life Technologies and Expression Analysis (LTEA) Assay for growth arrest and DNA damage 45 (GADD45B) using HepaRG (AID 2283461). Conditions: mRNA level, 48 h; actives raise or lower the signal. An outline of the steps: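 qRT-PCR read-out (Fluidigm TaqMan, housekeeping-normalized) of mRNA change in human HepaRG cells after 48 h chemical exposure; 8-point curve, top 100 uM, half-log steps, 0.5% DMSO vehicle; gain or loss fitted relative to DMSO baseline.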

Read-out in experiment [16]: ABC Transporter (ABCC3), ABCC3 (gene 8714)
Kind of experiment: LTEA_HepaRG_ABCC3: Life Technologies and Expression Analysis (LTEA) Assay for ABC Transporter (ABCC3) using HepaRG (AID 2283462). As to conditions: mRNA level, 48 h; actives raise or lower the signal. In short, it runs like this: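 qRT-PCR read-out of ABCC3 transcript, normalized to three housekeeping genes (ACTB, GAPDH, POLR2A), after 48 h chemical exposure of human HepaRG cells. Eight half-log concentrations, highest 100 uM, in 0.5% DMSO; gain or loss fitted relative to DMSO baseline.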

Read-out in experiment [17]: ABC Transporter (ABCB11), ABCB11 (gene 8647)
Kind of experiment: LTEA_HepaRG_ABCB11: Life Technologies and Expression Analysis (LTEA) Assay for ABC Transporter (ABCB11) using HepaRG (AID 2283463). Conditions: mRNA level, 48 h; actives raise or lower the signal. An outline of the steps:
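ABCB11 transcript levels quantified by TaqMan qRT-PCR against three housekeeping genes after 48 h chemical exposure of HepaRG cultures. Concentrations up to 100 uM in half-log steps, 0.5% DMSO vehicle; both induction and suppression scored.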

Read-out in experiment [18]: ABC Transporter (ABCC2), ABCC2 (gene 1244)
The experiment in a line: LTEA_HepaRG_ABCC2: Life Technologies and Expression Analysis (LTEA) Assay for ABC Transporter (ABCC2) using HepaRG (AID 2283464). Conditions: mRNA level, 48 h; actives raise or lower the signal. An outline of the steps:
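qRT-PCR (TaqMan, Fluidigm array) read-out of ABCC2 mRNA, normalized to three housekeeping genes. Differentiated HepaRG cells were treated 48 h in serum-free induction medium with 8-point half-log series from 100 uM in 0.5% DMSO; curves fitted bidirectionally relative to DMSO.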

Read-out in experiment [19]: ABC Transporter (ABCB1), ABCB1 (gene 5243)
The experiment in a line: LTEA_HepaRG_ABCB1: Life Technologies and Expression Analysis (LTEA) Assay for ABC Transporter (ABCB1) using HepaRG (AID 2283460). Conditions: mRNA level, 48 h; actives raise or lower the signal. In short, it runs like this: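 ABCB1 transcript level measured by TaqMan qRT-PCR against three housekeeping genes after 48 h chemical exposure of differentiated HepaRG cells. Top concentration 100 uM, half-log steps, eight points, 0.5% DMSO vehicle; bidirectional fit relative to DMSO.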

Chain of Fatty acid synthase (Homo sapiens) (P49327 whole entry, looked up): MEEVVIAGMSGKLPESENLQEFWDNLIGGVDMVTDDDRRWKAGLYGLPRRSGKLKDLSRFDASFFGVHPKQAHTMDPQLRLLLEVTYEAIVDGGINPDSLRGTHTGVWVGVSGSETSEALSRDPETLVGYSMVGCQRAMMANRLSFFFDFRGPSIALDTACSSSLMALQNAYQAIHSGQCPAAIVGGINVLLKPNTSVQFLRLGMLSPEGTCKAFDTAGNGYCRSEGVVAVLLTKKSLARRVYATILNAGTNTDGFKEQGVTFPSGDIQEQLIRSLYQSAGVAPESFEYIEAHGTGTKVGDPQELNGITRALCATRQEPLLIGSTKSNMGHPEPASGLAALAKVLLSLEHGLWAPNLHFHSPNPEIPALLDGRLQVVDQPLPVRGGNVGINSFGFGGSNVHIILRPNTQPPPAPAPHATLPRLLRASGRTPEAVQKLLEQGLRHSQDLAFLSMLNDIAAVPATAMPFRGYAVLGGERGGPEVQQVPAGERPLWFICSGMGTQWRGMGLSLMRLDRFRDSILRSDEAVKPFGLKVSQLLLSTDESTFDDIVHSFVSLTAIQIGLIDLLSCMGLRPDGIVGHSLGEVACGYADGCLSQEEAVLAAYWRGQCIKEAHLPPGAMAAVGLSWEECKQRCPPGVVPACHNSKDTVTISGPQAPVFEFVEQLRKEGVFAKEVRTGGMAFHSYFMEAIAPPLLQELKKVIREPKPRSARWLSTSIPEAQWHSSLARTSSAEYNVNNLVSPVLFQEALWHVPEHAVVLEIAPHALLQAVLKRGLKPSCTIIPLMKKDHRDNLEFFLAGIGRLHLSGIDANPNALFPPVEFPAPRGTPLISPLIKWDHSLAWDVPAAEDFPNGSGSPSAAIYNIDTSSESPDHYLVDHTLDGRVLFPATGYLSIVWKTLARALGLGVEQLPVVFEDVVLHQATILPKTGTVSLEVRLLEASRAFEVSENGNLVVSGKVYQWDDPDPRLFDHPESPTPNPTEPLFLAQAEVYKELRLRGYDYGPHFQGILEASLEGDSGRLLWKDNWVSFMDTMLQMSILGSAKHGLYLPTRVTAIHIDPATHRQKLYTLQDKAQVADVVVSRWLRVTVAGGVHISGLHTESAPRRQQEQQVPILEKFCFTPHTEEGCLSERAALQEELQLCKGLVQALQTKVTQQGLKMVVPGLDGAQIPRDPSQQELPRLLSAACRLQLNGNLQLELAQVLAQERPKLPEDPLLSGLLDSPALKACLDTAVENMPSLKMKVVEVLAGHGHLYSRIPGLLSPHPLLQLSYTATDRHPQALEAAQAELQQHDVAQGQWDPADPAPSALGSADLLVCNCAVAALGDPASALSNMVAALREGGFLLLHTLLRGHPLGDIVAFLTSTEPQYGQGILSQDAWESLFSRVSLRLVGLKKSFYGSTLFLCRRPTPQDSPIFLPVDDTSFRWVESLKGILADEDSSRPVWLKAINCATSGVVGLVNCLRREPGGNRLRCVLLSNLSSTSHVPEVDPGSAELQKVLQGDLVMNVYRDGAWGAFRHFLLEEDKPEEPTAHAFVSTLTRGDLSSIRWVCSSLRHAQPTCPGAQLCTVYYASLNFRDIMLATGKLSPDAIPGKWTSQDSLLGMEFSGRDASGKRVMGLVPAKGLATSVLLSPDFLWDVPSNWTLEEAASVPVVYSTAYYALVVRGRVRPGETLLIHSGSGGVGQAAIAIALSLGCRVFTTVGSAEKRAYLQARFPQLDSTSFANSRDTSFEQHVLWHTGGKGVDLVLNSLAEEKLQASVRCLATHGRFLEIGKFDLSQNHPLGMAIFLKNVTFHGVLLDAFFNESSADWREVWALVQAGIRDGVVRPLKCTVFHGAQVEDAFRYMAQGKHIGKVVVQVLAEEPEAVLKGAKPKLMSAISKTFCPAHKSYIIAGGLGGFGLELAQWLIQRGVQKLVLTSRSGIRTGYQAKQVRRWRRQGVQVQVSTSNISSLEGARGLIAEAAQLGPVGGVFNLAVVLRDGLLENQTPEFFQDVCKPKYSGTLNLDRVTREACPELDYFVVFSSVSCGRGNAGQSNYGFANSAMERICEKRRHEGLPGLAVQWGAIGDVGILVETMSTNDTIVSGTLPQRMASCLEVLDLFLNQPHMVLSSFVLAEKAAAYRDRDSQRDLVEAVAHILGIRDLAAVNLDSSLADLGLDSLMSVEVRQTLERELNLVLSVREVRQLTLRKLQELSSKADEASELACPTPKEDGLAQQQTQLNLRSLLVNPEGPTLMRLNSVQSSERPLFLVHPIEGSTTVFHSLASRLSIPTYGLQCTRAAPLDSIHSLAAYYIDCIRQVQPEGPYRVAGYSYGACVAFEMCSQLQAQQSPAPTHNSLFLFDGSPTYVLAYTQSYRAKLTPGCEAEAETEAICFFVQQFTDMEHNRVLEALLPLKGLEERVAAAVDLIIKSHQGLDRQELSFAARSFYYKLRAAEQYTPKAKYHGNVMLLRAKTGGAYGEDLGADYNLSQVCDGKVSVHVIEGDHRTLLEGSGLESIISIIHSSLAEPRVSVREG

Regarding `CCOc1cc(Oc2ccc(C(F)(F)F)cc2Cl)ccc1[N+](=O)[O-]`, the AC50 was 1.78 µM (active) in experiment [1]; 14.4 µM (active) in experiment [3]; 32 µM (active) in [4]; 36.2 µM (active) in experiment [8]; 50 µM (active) in experiment [9]; 9.84 µM (active) in experiment [10]. Besides, in experiment [17], the AC50 was 19.1 µM (active). Also, the molecule was called inactive in experiment [2], in experiment [5], in [6], in [7], in [11] and in experiment [12]. Moreover, the call in [13], in experiment [14], in experiment [15], in [16] and in experiment [18] was inactive.

As to `CC(C)(C)c1ccc(CSc2cnn(C(C)(C)C)c(=O)c2Cl)cc1`, the half-maximal activity concentration (AC50) in [3] is 1.9 µM (active); in experiment [4], 24 µM (active); in experiment [6] it was 2.3 µM (active); in [8] it was 1.85 µM (active); in [9] it was 2.68 µM (active); in [10], 14.2 µM (active). Moreover, the half-maximal activity concentration (AC50) is 2.12 µM (active) in [12]; 1.99 µM (active) in experiment [13]; 1.49 µM (active) in [14]; 4.66 µM (active) in experiment [19]; 2.21 µM (active) in experiment [17]; 9.03 µM (active) in [18]. Further, the result in experiment [5], in experiment [7], in [11], in experiment [15] and in experiment [16] was inactive.

For `C=CCC1=C(C)C(OC(=O)C2C(C=C(C)C)C2(C)C)CC1=O` (stereo unspecified), the result in experiment [2], in experiment [3], in [4], in experiment [5], in experiment [6] and in experiment [7] was inactive. Further, the result in experiment [8], in experiment [9], in experiment [11], in experiment [12], in experiment [13] and in experiment [14] was inactive. Moreover, the result in experiment [19], in experiment [15], in experiment [16] and in experiment [18] was inactive. The AC50 in experiment [7] is 88.2 µM (active); in [8] it was 83.6 µM (active) and 16.6 µM (active); in experiment [9], 80.2 µM (active); in experiment [10], 50 µM (active) and 31.8 µM (active) and 35.1 µM (active); in experiment [17] it was 64.8 µM (active) and 79.9 µM (active) and 19 µM (active).
